Assay [1] can be described thus: qHTS Assay for Identification of Small Molecule Agonists for Thrombopoietin (TPO) Signaling Pathway (AID 917). In a few lines:
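First, Ba/F3 cells with human TPO receptor were held overnight without IL-3. Next, compounds and TPO (26 pM final) were added. After 24 hrs at 37 C, luciferase detection reagent was added and luminescence measured following 10 min at room temperature.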

The target in assay [2] is Pyruvate kinase (Leishmania mexicana) (UniProt Q27686). The assay is described as follows: qHTS Validation Assay for Inhibitors of Leishmania Mexicana Pyruvate Kinase (AID 945). In short, it runs like this: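 qHTS eight-point titrations against 0.2 nM LmPYK (E451W) in imidazole buffer pH 7.2 with 0.5 mM PEP, 0.1 mM ADP; 1 h, room temperature. Readout: PKLight luminescence, normalized to neutral DMSO wells.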
(In qHTS, concentration-response curves come from the screen itself.)

Assay [3] concerns the target Pyruvate kinase PKM (Homo sapiens) (UniProt P14618). The assay is described as follows: qHTS Assay for Activators of Human Muscle Pyruvate Kinase (AID 954; active = well fitted curve in the direction sought with a large enough effect, not every such curve was filed as active). In short, it runs like this:
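ATP production by PKM2 detected via luciferase luminescence after 1 h room-temperature reaction (0.1 nM enzyme, PEP at Km 0.5 mM, ADP 0.1 mM, pH 7.2 imidazole buffer). Inhibition scaled to no-enzyme control; activation referenced to 0.3 nM enzyme wells.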

Assay [4] addresses Muscarinic acetylcholine receptor M1 (Rattus norvegicus) (UniProt P08482). The assay is described as follows: qHTS Assay for Antagonists of Acetylcholine Muscarinic M1 Receptor: Kinetic Measurement of Intracellular Calcium Response (AID 943). Note: nearly all actives have a fitted effect of over 75% in size. Note: potency is the fitted concentration of half-maximal effect. In short, it runs like this: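 Read-out: peak over basal Fluo-4 fluorescence, kinetic at 1 Hz for 4 min after EC80 carbachol (100 nM final). Rat M1-CHO cells, dye loaded 1 h at 37C, compound added 10 min before agonist.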

For assay [5] the target is unchanged. The assay is described as follows: qHTS Assay for Antagonists of Acetylcholine Muscarinic M1 Receptor: Measurement of IP-One Response (AID 944). Note: nearly all actives have a fitted effect of over 75% in size. Note: potency is the fitted concentration of half-maximal effect. In a few lines:
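Read-out: HTRF competition between d2-IP1 and Eu-cryptate anti-IP1 antibody, emission 620 and 665 nm. Stimulus was carbachol, EC80 (200 nM), for 30 min in M1-CHO cells (rat receptor), after 10 min compound pre-treatment.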

Assay [6] is described as follows: qHTS Assay for Identification of Small Molecule Antagonists for Thrombopoietin (TPO) Signaling Pathway (AID 918). Note: potency is the fitted concentration of half-maximal effect; nearly all actives have a fitted effect of over 60% in size. Conditions: TPO-dependent cell signaling reporter, antagonist mode. In short, it runs like this:
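Luminescence read-out: GPIIb-promoter luciferase in Ba/F3 cells carrying human TPO receptor. Compounds added with 26 pM TPO (EC50), 24 hrs, 37 C, 5% CO2; cells deprived of IL-3 overnight beforehand. Inhibition of signal scored.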

Records with an inconclusive call do not appear. Where a call stands in place of a potency, no number is given. Activity calls are given as the source filed them. Unless noted, calls come from the whole dose curve; as a rule, active = well fitted curve in the direction sought with a large enough effect; inconclusive = small, poorly fitted or top-dose-only effect, or another doubt; inactive = no such curve, though single readings can be large; an effect the other way counts as inactive or inconclusive.

Sequence of Muscarinic acetylcholine receptor M1 (Rattus norvegicus) (P08482 whole entry, looked up): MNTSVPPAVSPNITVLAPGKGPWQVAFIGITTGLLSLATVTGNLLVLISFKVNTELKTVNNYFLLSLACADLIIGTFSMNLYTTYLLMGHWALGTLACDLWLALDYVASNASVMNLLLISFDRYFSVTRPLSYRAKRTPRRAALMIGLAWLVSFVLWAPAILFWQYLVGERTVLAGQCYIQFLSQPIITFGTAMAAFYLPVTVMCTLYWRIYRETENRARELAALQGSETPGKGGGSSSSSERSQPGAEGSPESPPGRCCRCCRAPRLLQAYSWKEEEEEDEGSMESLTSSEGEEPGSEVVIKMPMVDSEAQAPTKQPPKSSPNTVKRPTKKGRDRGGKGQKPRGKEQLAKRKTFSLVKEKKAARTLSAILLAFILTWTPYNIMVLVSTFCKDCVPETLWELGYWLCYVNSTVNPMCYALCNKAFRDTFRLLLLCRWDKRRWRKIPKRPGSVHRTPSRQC
Sequence of Pyruvate kinase PKM (Homo sapiens) (P14618 whole entry, looked up): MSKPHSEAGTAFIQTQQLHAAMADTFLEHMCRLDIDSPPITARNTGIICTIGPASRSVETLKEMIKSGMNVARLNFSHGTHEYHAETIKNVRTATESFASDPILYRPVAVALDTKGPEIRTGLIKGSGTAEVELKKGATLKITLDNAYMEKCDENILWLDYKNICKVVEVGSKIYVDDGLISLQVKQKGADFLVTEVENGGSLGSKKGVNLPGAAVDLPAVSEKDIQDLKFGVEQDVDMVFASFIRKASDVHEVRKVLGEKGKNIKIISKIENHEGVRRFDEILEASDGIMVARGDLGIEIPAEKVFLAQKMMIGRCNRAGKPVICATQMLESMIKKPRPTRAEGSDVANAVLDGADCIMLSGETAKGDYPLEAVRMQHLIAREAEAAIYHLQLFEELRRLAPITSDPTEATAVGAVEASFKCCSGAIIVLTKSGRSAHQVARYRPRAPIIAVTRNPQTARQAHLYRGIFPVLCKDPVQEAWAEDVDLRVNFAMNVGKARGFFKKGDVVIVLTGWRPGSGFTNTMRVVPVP
Sequence of Pyruvate kinase (Leishmania mexicana) (Q27686 2-499 E452W): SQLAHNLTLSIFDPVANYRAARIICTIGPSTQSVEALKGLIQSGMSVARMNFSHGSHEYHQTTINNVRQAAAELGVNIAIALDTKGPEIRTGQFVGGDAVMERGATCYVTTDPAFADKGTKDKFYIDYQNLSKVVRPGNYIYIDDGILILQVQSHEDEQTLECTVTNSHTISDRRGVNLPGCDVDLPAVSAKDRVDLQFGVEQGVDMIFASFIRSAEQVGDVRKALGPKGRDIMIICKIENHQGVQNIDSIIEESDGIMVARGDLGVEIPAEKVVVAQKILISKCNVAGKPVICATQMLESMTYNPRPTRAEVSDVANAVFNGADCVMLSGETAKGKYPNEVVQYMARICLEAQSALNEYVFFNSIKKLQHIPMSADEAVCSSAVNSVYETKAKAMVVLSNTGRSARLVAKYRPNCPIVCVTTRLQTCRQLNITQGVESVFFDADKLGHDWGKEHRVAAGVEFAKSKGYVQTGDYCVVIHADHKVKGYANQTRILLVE

For `COc1ccccc1N1CCN(CCCCN2C(=O)c3ccccc3C2=O)CC1`, the Potency entry in assay [1] and in assay [2] was “inactive” each time. The compound was called inactive in assay [3].
In the case of `O=c1[nH]c2ccccc2c2ccccc12`, the Potency result in assay [1] and in assay [2] was “inactive” each time. Also, the outcome in assay [3] was inactive.
`CCCCCCCC/C=C\CCCCCCCC(=O)NCCc1ccc(O)c(O)c1`: the Potency result in assay [4], in assay [5] and in assay [2] was “inactive” each time. Also, the compound was called inactive in assay [3].
On to `Cc1cccc(C(=O)NCN2CCN(c3ccccc3C#N)CC2)c1`, for which the Potency entry in assay [4] and in assay [2] was “inactive” each time. The compound was classed as inactive in assay [3].
On to `N=C(N)c1ccc(OCCCCCOc2ccc(C(=N)N)cc2)cc1` (tested in a mixture with another compound), for which, in assay [3], the compound was called inactive.
Regarding `N#C/C(=C\c1ccc(O)c(O)c1)C(=O)NCCc1ccccc1`, the Potency result in assay [4] and in assay [2] was “inactive” in each case. Also, in assay [3], the call was inactive.
As to `CCCCCCCCCCCCCCC[C@H](O)[C@H](N)CO`, the values for the Potency in assay [6] and in assay [4] were 12.6 µM (active) and 8.91 µM (active), respectively. The Potency result in assay [5] and in assay [2] was “inactive” each time. Moreover, in assay [3], the compound was classed as inactive.
Regarding `O=c1oc(Cl)c(Cl)c2ccccc12`, the Potency result in assay [4], in assay [5] and in assay [2] was “inactive” in each case. Moreover, in assay [3], the outcome was inactive.
As to `O=C(O)Cc1ccc(O)c(O)c1`, the Potency result in assay [4] and in assay [2] was “inactive” each time. For the same compound, the result in assay [3] was inactive.
Regarding `NCCNS(=O)(=O)c1cccc2c(Cl)cccc12`, the Potency entry in assay [4], in assay [5] and in assay [2] was “inactive” in each case. For the same compound, the outcome in assay [3] was inactive.
For the compound `CCN(CC)CCCCCCCCOC(=O)c1cc(OC)c(OC)c(OC)c1`, the Potency in assay [4] and in assay [5] was 2.82 µM (active) in each case. The Potency entry in assay [2] was “inactive”. Moreover, the result in assay [3] was inactive.
As for `Nc1ncnc2c1c(-c1ccc(Oc3ccccc3)cc1)cn2C1CCCC1`, the Potency entry in assay [5] and in assay [2] was “inactive” in each case. For the same compound, the compound was classed as inactive in assay [3].

(Values after PubChem BioAssay (NCATS).)
